Test results: PubChem BioAssay AID1851 (National Center for Advancing Translational Sciences (NCATS), 2009)
Out of some 16,000 compounds screened, about 5,100 (32%) were called active. Roughly 25% stayed inconclusive and do not appear here. The list shows a part of the results. A number with no mark means an inactive call. The call rests on the fitted dose curve; in most records, active means well fitted curve in the direction sought with a large enough effect; inconclusive means small, poorly fitted or top-dose-only effect, or effect the other way; inactive means no such curve, though single readings can be large or run the other way.

These compounds were tested against Cytochrome P450 3A4 (Homo sapiens) (UniProt P08684) (assay: Cytochrome panel assay with activity outcomes). Settings: recombinant CYP, pro-luciferin dealkylation, luminescence, p450-cyp3a4; series mostly up to 57.1 µM; activity, negative = inhibition: at the top concentration.
Sequence of Cytochrome P450 3A4 (Homo sapiens) (P08684 whole entry, looked up): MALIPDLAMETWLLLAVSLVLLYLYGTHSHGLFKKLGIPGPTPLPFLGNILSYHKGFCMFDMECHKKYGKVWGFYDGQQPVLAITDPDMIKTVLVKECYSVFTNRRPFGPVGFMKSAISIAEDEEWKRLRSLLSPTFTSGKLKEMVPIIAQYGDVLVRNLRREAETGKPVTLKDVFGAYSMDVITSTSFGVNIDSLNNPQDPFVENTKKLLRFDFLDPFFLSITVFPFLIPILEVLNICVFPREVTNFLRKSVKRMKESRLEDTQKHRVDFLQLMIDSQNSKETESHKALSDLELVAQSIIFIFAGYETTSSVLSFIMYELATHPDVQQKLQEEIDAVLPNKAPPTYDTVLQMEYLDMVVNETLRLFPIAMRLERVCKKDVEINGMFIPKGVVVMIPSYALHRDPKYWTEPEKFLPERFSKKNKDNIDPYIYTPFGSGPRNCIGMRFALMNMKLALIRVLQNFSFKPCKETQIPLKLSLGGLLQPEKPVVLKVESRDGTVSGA
On the % scale 0 is the no-effect control and ±100 the full control effect.

Row | SMILES | activity, negative = inhibition | AC50
1 | CCn1c2ccccc2c2cc(NC(=O)C/C(C)=N/NC(=O)c3ccccc3N)ccc21 |  | 7.08 µM (active)
2 | CN(C)c1ncc2nc(-c3cc(F)cc(F)c3)c(=O)n(CCc3ccccc3)c2n1 | -13% | 
3 | CN(C)CCCc1c2ccccc2nc2ccc(Cl)cc12 | -1.41% [at 11.4 µM] | 
4 | CCn1c(O)c(/C=C2\C=Nc3ccccc32)sc1=Nc1ccc(C)cc1 | -3.41% [at 2.29 µM] | 
5 | O=C(NCCN1CCN(Cc2ccccc2)CC1)C1c2ccccc2C(=O)N2CCc3ccccc3C12 (stereo not drawn) | -22.2% [at 2.29 µM] | 
6 | COCCn1c(=O)c(-c2cccc(C#N)c2)nc2cnc(N(C)C)nc21 | -19.3% | 
7 | CC[N+](C)(C)c1cccc(O)c1 | -3.37% | 
8 | Cc1cccc(CNc2ncnc3ccc(-c4c(C)noc4C)cc23)c1 |  | 0.794 µM (active)
9 | CS(=O)(=O)Nc1cccc(-c2ccc3ncnc(Nc4ccccc4)c3c2)c1 |  | 10 µM (active)
10 | NS(=O)(=O)c1cc2c(cc1Cl)NC(CSCc1ccccc1)=NS2(=O)=O |  | 12.6 µM (active)
11 | CCOC(=O)N1CCN(Cc2nc3c(c(=O)[nH]c(=O)n3C)n2Cc2ccccc2C)CC1 |  | 3.98 µM (active)
12 | COc1cc(/C=N\Nc2nc3ccccc3[nH]2)cc(OC)c1OC | -13.5% [at 2.29 µM] | 
13 | CCCCCCCCn1cc(C(C)=O)c(=O)[nH]c1=O | -12.5% [at 2.29 µM] | 
14 | COc1ccc2[nH]cc(CCNc3ccnc(-c4c(C)noc4C)n3)c2c1 |  | 2.51 µM (active)
15 | CCn1c(Cc2ccccc2)nnc1SCC(=O)NC(C)(C)C |  | 11.2 µM (active)
16 | Cc1cccc(OCC(=O)N/N=C\C=C\c2ccc3c(c2)OCO3)c1C |  | 2.24 µM (active)
17 | COc1ccc(Oc2ncc3ncc(=O)n(Cc4cccs4)c3n2)cc1 |  | 3.16 µM (active)
18 | CCS(=O)(=O)N1CCC(C(=O)NCC2CCCO2)CC1 (stereo not drawn) | 1.97% | 
19 | CC1CCc2cc(F)ccc2N1C(=O)CSc1nnc2c(n1)[nH]c1ccc(F)cc12 (stereo not drawn) |  | 2 µM (active)
20 | O=C(Nc1ccc(Cl)cc1)NC1CCCCC1 | 9.33% [at 2.29 µM] | 
21 | Cc1[nH]n(C(C)(C)C)c(=O)c1Sc1ccccc1 | 28.8% | 
22 | CC(C)=C1C(=O)NN(c2ccc(F)c(Cl)c2)C1=O | -12.4% [at 11.4 µM] | 

Row | SMILES | activity, negative = inhibition | AC50
23 | COc1cccc([C@@H]2Oc3ccc(OC)cc3/C(=N/OC[C@@H](C)[C@H](OCc3ccccc3)C(C)C)[C@@H]2O)c1 |  | 3.16 µM (active)
24 | C[C@]12C=CC(=O)C=C1CC[C@@H]1[C@H]3C[C@@H](O)[C@](O)(C(=O)CO)[C@@]3(C)C[C@H](O)[C@]12F | -2.5% [at 25.6 µM] | 
25 | O=C(NCc1ccco1)c1cc(C(=O)C2CC2)c[nH]1 | 2.35% | 
26 | C=CCn1c(SCC(=O)Nc2ncc(Cc3ccc(Br)cc3)s2)nnc1-c1ccncc1 |  | 1.41 µM (active)
27 | COc1ccc(OC)c(S(=O)(=O)N2CCC(C(=O)Nc3ccc(C)c(C)c3)CC2)c1 |  | 5.01 µM (active)
28 | Cc1ccc2[nH]c3c(c2c1)CN(C(=O)CN1c2ccc(F)cc2CCC1C)CC3 (stereo not drawn) |  | 8.91 µM (active)
29 | O=C(O)c1nn(-c2ccc(Cl)cc2)c2c1C(=O)c1ccccc1C2=O | -4.55% [at 11.4 µM] | 
30 | O=C(CCc1ccccc1)NNC(=O)C1CCCCC1 | -0.205% [at 2.29 µM] | 
31 | COc1ccc(CNc2ccnc(-c3cccc(NS(C)(=O)=O)c3)n2)c(OC)c1 |  | 3.98 µM (active)
32 | CN(C)c1ccc(-c2cncnc2-n2ccnc2)cc1 |  | 2.51 µM (active)
33 | CC(C)(Oc1ccc(Cl)cc1)C(=O)Nc1ccncc1 |  | 0.794 µM (active)
34 | N#Cc1cccc(-c2cncnc2-n2ccnc2)c1 |  | 2.51 µM (active)
35 | Cc1cc(OC(=O)c2ccccc2Br)cc(=O)n1C | -13.2% [at 11.4 µM] | 
36 | CCOC(=O)N1CCN(C(=O)CNCc2cccs2)CC1 | -4.69% | 
37 | O=C1CCCC2=C1C(c1ccc(OS(=O)(=O)c3ccc(Cl)cc3)cc1)C1=C(CCCC1=O)O2 |  | 2.24 µM (active)
38 | CCOc1cc(/C=C2/SC(=O)N(CC(=O)N3CCc4ccccc4C3)C2=O)ccc1OCC(=O)O | -11.9% | 
39 | COC(=O)c1nn(-c2ccccc2)c(=O)cc1Oc1ccccc1 | -20.9% [at 11.4 µM] | 
40 | COC(=O)c1c(NC(=O)C(C)(C)C)sc2c1C(C(=O)OC)CC2 (stereo not drawn) | 15.7% | 
41 | CCN1CCN(Cc2ccc(NC(=O)Nc3cccs3)cc2)CC1 | -16.6% | 
42 | C[N+]1(C)CCO[C@](O)(c2ccccc2)C1 | -8.04% [at 11.4 µM] | 
43 | CCOCc1cnc(C)nc1NCC(=O)c1c(C)[nH]c2ccccc12 | -7.96% | 
44 | FC(F)(F)c1cc(Sc2ccccc2)nc(-c2ccccn2)n1 | 22.3% [at 11.4 µM] | 

Row | SMILES | activity, negative = inhibition | AC50
45 | NS(=O)(=O)c1cc(Br)c(N=Nc2ccc(O)c3ncccc23)c(Br)c1 | -8.46% [at 11.4 µM] | 
46 | Oc1ccccc1C(Sc1nc2ccccc2s1)Sc1nc2ccccc2s1 | -6.59% [at 11.4 µM] | 
47 | O=C(c1ccco1)N1CCC2(CC1)CN(c1cccc(-c3ccccc3)c1)C2 | -14.6% | 
48 | N#CC(CC(=O)O)=C(c1ccccc1)c1ccccc1 | 5.39% [at 11.4 µM] | 
49 | N#Cc1ccc(C(c2nnnn2Cc2ccccc2)N2CCCC2)cc1 (stereo not drawn) |  | 7.94 µM (active)
50 | CCc1ccccc1NC(=O)c1ccc(F)c(S(=O)(=O)N2CCC(C(N)=O)CC2)c1 |  | 15.8 µM (active)
51 | Cc1ccccc1CSc1nccn1-c1ccccc1 |  | 5.01 µM (active)
52 | COc1ccc(-c2ccc(/C=C3\C(=O)N(c4ccccc4)N=C3c3ccccc3)o2)c([N+](=O)[O-])c1 |  | 2 µM (active)
53 | O=[N+]([O-])c1cccc2c(Br)[nH]nc12 |  | 12.6 µM (active)
54 | COC(=O)C1CSC(C(=O)OC)N1C(=O)Nc1c(C)cccc1C (stereo not drawn) | -24.2% | 
55 | COc1cccc(Cn2c(=O)c(-c3cc(F)cc(F)c3)nc3cnc(N4CCN(C)CC4)nc32)c1 |  | 25.1 µM (active)
56 | COC(=O)[C@@H](NC(=O)Nc1ccc(C(C)=O)cc1)C(C)C | -1.62% | 
57 | CCOC(=O)N1CCN(C(=O)CN(C)S(=O)(=O)c2ccc3c(c2)C(C)(C)C(=O)N3C)CC1 | -22.1% | 
58 | CCCCOC(=O)CSCC(=O)Nc1cc(C)on1 | -0.1% [at 11.4 µM] | 
59 | CCC(=S)/C=C1\Sc2ccc3ccccc3c2N1CCCS(=O)(=O)O | -15.7% | 
60 | Nc1nc(N)c(N=Nc2ccc(C(=O)O)c(O)c2)c(N)n1 | -18% [at 11.4 µM] | 
61 | CS(=O)(=O)Nc1cccc(-c2nccc(Nc3ccc(F)cc3)n2)c1 |  | 10 µM (active)
62 | O=C1C2C3C=CC(C3)C2C(=O)N1/N=C/c1cn(Cc2ccc(F)cc2)c2ccccc12 (stereo not drawn) |  | 2.82 µM (active)
63 | Clc1ccc2c(NCCNC3CCCCC3)ccnc2c1 | -5.83% [at 11.4 µM] | 
64 | CC(C)Oc1ccc(CSC(=N)N)cc1 | -3.82% | 
65 | CCN(CC)CCCNC(=O)C1CCC(=O)N(c2ccc(OC)cc2)C1c1ccc(F)cc1 (stereo not drawn) |  | 15.8 µM (active)
66 | CC(C)OCCCN1C(=O)c2ccccc2C1C(=O)NC1CCCCC1 (stereo not drawn) |  | 12.6 µM (active)

Row | SMILES | activity, negative = inhibition | AC50
67 | CNc1ncnc2c1ncn2[C@@H]1O[C@@H](CO)[C@H](O)[C@@H]1O | -11.5% | 
68 | CCOC(=O)C1=C(CN2c3ccccc3CC2C)NC(=O)NC1c1ccccc1 (stereo not drawn) |  | 15.8 µM (active)
69 | CC(C/C=N/NC(=O)COc1cc(Cl)ccc1Cl)c1ccccc1 (stereo not drawn) |  | 14.1 µM (active)
70 | NC(=O)[C@H]1CC2(CC(c3cccc(NC(=O)c4ccccc4)c3)=NO2)CN1C(=O)[C@H]1CCC(=O)N1 (stereo partly drawn) | 10.5% | 
71 | CN1CCN(c2nc(-c3cccc(C#N)c3)nc3ccccc23)CC1 |  | 15.8 µM (active)
72 | COc1ccc2[nH]cc(CCNc3ccnc(-c4ccc5c(c4)OCO5)n3)c2c1 |  | 2.51 µM (active)
73 | CCN(CC)C[C@@H](O)c1ccc2ccc3ccccc3c2c1 | -25.1% [at 11.4 µM] | 
74 | COC(=O)C1=C(C)OC(N)=C(C#N)C1c1cc(OC)ccc1OC (stereo not drawn) |  | 8.91 µM (active)
75 | Fc1ccc2nc3[nH]c4ccccc4c3nc2c1 |  | 14.1 µM (active)
76 | CN1CCc2cc(NC(=O)Nc3cccnc3)ccc21 |  | 12.6 µM (active)
77 | O=c1c(-c2ccccc2)nc2cnc(N3CCOCC3)nc2n1Cc1cccs1 | -5.52% | 
78 | Cc1n[nH]c(C)c1S(=O)(=O)N1CCC(C(=O)O)CC1 | 3.15% [at 11.4 µM] | 
79 | COC(=O)CSC(C(=O)Nc1ccc(C)c(C)c1)c1ccccc1 (stereo not drawn) |  | 3.98 µM (active)
80 | O=C(N/N=C/c1cccc(OC2CSC2)c1)c1ccccc1O | -1.49% [at 2.29 µM] | 
81 | O=C1C(C2=NC(C(=O)O)C3C(=O)N(c4ccc(Cl)cc4)C(=O)C23)=C(O)c2ccccc21 (stereo not drawn) | 16.7% | 
82 | Cc1cccc(NC(=O)CSc2nc(-c3ccccc3)c(C#N)c(=O)[nH]2)c1C | 4.48% [at 0.457 µM] | 
83 | C#CCCCO/N=C1/[C@H]2O[C@@H]2[C@@H](O)[C@H]2[C@H]1CCn1c(=O)n(Cc3cc4c(cc3Cl)OCO4)c(=O)n12 | -10.8% [at 11.4 µM] | 
84 | Cn1cc(-c2nc3cnc(N4CCNCC4)nc3n(C)c2=O)c2ccccc21 |  | 20 µM (active)
85 | CCCCn1c(NCc2ccccc2NS(=O)(=O)c2ccc(C)cc2)nc2ccccc21 |  | 3.55 µM (active)
86 | N#Cc1cccc(-c2ccc3ncnc(N4CCNCC4)c3c2)c1 |  | 20 µM (active)
87 | CCCc1nn2c(=O)c(C(c3ccc(C)cc3)c3c(O)nc4sc(CCC)nn4c3=O)c(O)nc2s1 | -0.554% [at 2.29 µM] | 
88 | CC(=O)NCCc1ccc(O)c(O)c1 | -7.98% | 
